# JMJD2A Tudor inh: inhibitors of human JMJD2A Tudor domain; 4.4% of 390,000 active; AlphaScreen JMJD2A-Tudor / H3K4me3 peptide binding; Potency, µM (top dose mostly 114 µM), for inactives: at the highest dose activity change, negative = inhibition, hits mostly inhibitors; O75164; further: potency means the concentration at half of the fitted maximal effect; on the % scale 0 is the no-effect control and ±100 the full control effect; nearly all actives have a fitted effect of over 50% in size
# BAZ2B block: blocks human BAZ2B; AlphaScreen BAZ2B-H3K14Ac peptide displacement; AID 504333; 4.4% of 360,000 active; Potency, µM (series often up to 114 µM), without a hit: at the top dose activity change, negative = inhibition, usual class: inhibitors; further: potency means the concentration at half of the fitted maximal effect; on the % scale 0 is the no-effect control and ±100 the full control effect; nearly all actives have a fitted effect of over 60% in size
#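 AlphaScreen luminescence quantifies BAZ2B engagement of H3K14Ac peptide; the protein and biotinylated peptide are both at 50 nM final, buffer PBS pH 7.4 with 0.01% Tween-20, all steps at room temperature.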
# HP1b chromo inh: blocks HP1-beta chromodomain binding to methylated histone tails. P83916. AlphaScreen HP1-beta / biotin-H3K9me3 peptide binding. Potency, µM (doses to about 114 µM), for inactives: at the top dose activity change, negative = inhibition, hits mostly inhibitors. 0.56% of 390,000 active; further: potency means the concentration at half of the fitted maximal effect; nearly all actives have a fitted effect of over 70% in size
#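 HP1-beta protein (50 nM final) preincubated 30 min at room temperature with biotinylated H3(1-18)K9me3 peptide (50 nM) in PBS pH 7.4, 0.01% Tween-20, then compound added for 30 min. AlphaScreen streptavidin donor/nickel chelate acceptor beads (10 ug/mL final), 30 min dark, luminescence read.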
# G9a block: inhibitors of human histone lysine methyltransferase G9a | 8.8% of 350,000 active | Q96KQ7 | Potency, µM (top dose mostly 102 µM), inactives show at the highest dose activity, negative = inhibition, most hits filed as inhibitors | G9a H3K9 monomethylation, AlphaScreen, 2 h | AID 504332; further: potency means the concentration at half of the fitted maximal effect; on the % scale 0 is the no-effect control and ±100 the full control effect; nearly all actives have a fitted effect of over 75% in size
#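 G9a (20 nM) was preincubated 15 min with compound, then reacted 2 h at room temperature with 500 nM biotin-H3K9 peptide and 20 µM SAM. Monomethyl-H3K9 detected by AlphaScreen using anti-H3K9me1 antibody.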
# PI5P4K alpha inh: blocks human PI5P4K alpha kinase activity. P48426. PI5P4Kalpha enzyme, ADP-Glo luminescence, 60 min; hits give low values. max response, %. 1.2% of 330,000 active. AID 652105; active means max response of -50% or lower; inconclusive means between -30% and -50%; inactive means -30% or higher; further: value at the top dose of about 77 µM; on the % scale 0 is the no-effect control and ±100 the full control effect
# Target sequence (P48426 whole entry, looked up): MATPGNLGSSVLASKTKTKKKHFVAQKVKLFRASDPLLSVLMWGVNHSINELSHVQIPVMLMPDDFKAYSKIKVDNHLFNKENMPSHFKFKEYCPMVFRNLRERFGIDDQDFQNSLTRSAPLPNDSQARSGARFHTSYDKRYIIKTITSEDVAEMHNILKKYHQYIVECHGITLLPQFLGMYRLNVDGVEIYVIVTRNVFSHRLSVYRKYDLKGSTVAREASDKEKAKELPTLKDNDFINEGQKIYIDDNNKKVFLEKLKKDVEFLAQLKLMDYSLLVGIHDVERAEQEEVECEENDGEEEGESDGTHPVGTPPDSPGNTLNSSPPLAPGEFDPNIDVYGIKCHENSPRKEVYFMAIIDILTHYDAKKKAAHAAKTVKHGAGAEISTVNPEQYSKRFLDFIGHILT
#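 Quantitative HTS of the MLSMR library against PI5P4Kalpha with substrate. ATP added last at 5 microM final; room temperature, 60 minutes. Remaining ATP depleted, ADP converted and read as luminescence.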
# L3MBTL1 inh: L3MBTL1 (human) inhibition. Q9Y468. AlphaScreen L3MBTL1–H3K9me1 peptide binding. Potency, µM (series often up to 57.1 µM), for inactives: at the top dose activity, negative = inhibition, actives largely listed as inhibitors. 0.66% of 230,000 active; further: potency means the concentration at half of the fitted maximal effect; on the % scale 0 is the no-effect control and ±100 the full control effect; nearly all actives have a fitted effect of over 60% in size
#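 L3MBTL1 (50 nM) pre-complexed 30 min with biotinylated H3(1-15)K9me1 peptide (75 nM), then compounds added for 30 min at room temperature; AlphaScreen streptavidin donor/nickel chelate acceptor beads (10 ug/mL final) read after 30 min dark incubation.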
# * = called active by the depositor; u = inconclusive; x = not tested or not shown; [ ] = dose if it differs, or a comment. Sampled rows, rich in hits. Any-hit rate of the full collection: about 11%. Unless noted, the call rests on the fitted dose curve; in most records, active means well fitted inhibition curve with a large enough effect; inconclusive means small, poorly fitted or top-dose-only effect; inactive means no such curve, though single readings can be large or run the other way.
SMILES,JMJD2A Tudor inh,BAZ2B block,HP1b chromo inh,G9a block,PI5P4K alpha inh,L3MBTL1 inh
CCNc1cccc(S(=O)(=O)N2CCCN(S(=O)(=O)c3ccc4c(c3)OCCO4)CC2)c1,-22.0%,x,x,x,x,x
Cc1cccc(Cn2nc(C)n3c(cc4cc(C)ccc43)c2=O)c1,5.0%,-3.0%,45.8%,9.9%[59 µM],x,x
Nc1ncc(-c2ccccc2)n1CC1CCCO1 (stereo unspecified),u,20µM*,5.7%,28.9%[0.501 µM],x,-22.1%
NC(=NCCc1c[nH]c2ccccc12)NC(=O)c1ccc(Cl)cc1,u,79.4µM*,-11.0%,u,22.4,u
C(=N\N1CCN(C2c3ccccc3-c3ccccc32)CC1)/c1ccncc1,44.7µM*,35.5µM*,u,u,23.7,-11.8%
O=C(Cc1c(F)cccc1Cl)Nc1cc(S(=O)(=O)N2CCOCC2)ccc1N1CCCC1,-10.1%,x,6.1%,x,-0.1,-3.4%
Fc1ccccc1-c1csc(=Nc2cccnc2)n1CCCn1ccnc1,u,44.7µM*,-19.0%,44.7µM*,5.1,-17.4%
Cc1ccc(NC(=O)c2ccccc2)s1,14.3%,-3.4%,22.6%,25.1µM*,0.0,-4.0%
CC(C)Sc1nnc(CNC(=O)C23CC4CC(CC(C4)C2)C3)n1C1CCCCC1,-27.3%,7.7%,17.2%,20µM*,6.3,1.4%
Cc1ccc(S(=O)(=O)N/N=C/c2ccc(OCC(=O)N3CCOCC3)cc2)cc1,-10.5%[11.4 µM],-18.2%,46.8%,-37.8%,3.5,-3.7%
CC1=C(C(=O)OCc2ccccc2)C(c2ccc(N(C)C)cc2)NC(=O)N1 (stereo unspecified),u,u,-23.7%,10µM*,x,-26.8%
COc1ccc(C(=O)N/N=C/c2ccccn2)cc1OC,u,u,7.3%,3.5%,-3.9,x
COc1cccc(OC)c1C(=O)Nc1cc(Cl)ccc1N1CCOCC1,-19.7%,12.0%,4.4%,u,-5.5,4.9%
COc1coc(C(O)CN)cc1=O (stereo unspecified),-2.1%,4.0%,21.4%,8.1%[59 µM],0.3,9.1%
Nc1nc(NCc2ccccc2Cl)c2[nH]cnc2n1,-33.3%,x,3.3%,x,x,x
Nc1cnn(Cc2ccc(F)cc2)c1,-20.9%,u,28.5%,u,2.9,2.7%
O=C(Cn1c(=O)ccc2cc(S(=O)(=O)N3CCCC3)ccc21)Nc1ccc(Cl)cc1,-12.9%,4.0%,12.2%[57 µM],9.5%[59 µM],x,x
Cc1nn(S(=O)(=O)c2ccc(Cl)cc2)c(C)c1S(=O)(=O)N1CCOCC1,u,-7.8%,7.1%,u,-12.5,x
CCc1ccc(-n2nc(C)c3c(C)cc(=O)n(CC(=O)Nc4cc(Cl)ccc4OC)c32)cc1,-25.0%,-3.8%,-12.3%,1.4%[59 µM],x,x
CC1(c2ccccc2)CC(C)(C)N2C(=O)C(=O)c3cccc1c32 (stereo unspecified),u,28.2µM*,-32.6%,u,5.3,-6.9%
CCOC(=O)c1c(C)[nH]c(C)c1S(=O)(=O)N1CCC(C(=O)NCc2ccc(F)cc2)CC1,-13.3%,-10.9%,29.1%,-28.7%[59 µM],x,x
Cc1nc(N)sc1-c1csc(Nc2ncccn2)n1,u,u,u,u,u,1.8%
O=c1[nH]c(CN2CCN(c3ccc([N+](=O)[O-])cc3)CC2)nc2ccsc12,u,u,4.5%,8.2%[59 µM],-13.9,x
O=C(NC(Cc1ccccc1)C(=O)O)/C(=C\c1ccc(Cl)cc1)NC(=O)c1ccco1 (stereo unspecified),-8.3%,-15.1%,44.6%,79.4µM*,-3.0,x
c1coc(-c2nnc3sc(Cc4cccs4)nn23)c1,39.8µM*,50.1µM*,u,u,x,x
CCOC(=O)c1ccc(NC(=O)Cc2noc3ccc(C)cc23)cc1,-5.6%,-0.9%,50.9%,12.6µM*,x,x
CC(=O)Nc1ccc(/C=N/NS(=O)(=O)c2cc(C)ccc2C)cc1,-4.0%,-37.2%,35.8%,50.1µM*,-1.3,-12.2%
Cc1ccc(S(=O)(=O)N(C#N)c2nc(C)cc(C)n2)cc1,-13.6%,u,56.0%,44.7µM*,x,x

# Compound activity deposited in PubChem by National Center for Advancing Translational Sciences (NCATS).
